Screening results as filed in PubChem.
KB-3-1 cytotox: KB-3-1 parental cell cytotoxicity; KB-3-1 viability, CellTiter-Glo ATP luminescence, 72 h; Potency, µM (doses to about 46.1 µM), actives largely listed as cytotoxic; 1.4% of 400,000 active; note: nearly all actives have a fitted effect of over 60% in size
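Screening of KB-3-1 cells (DMEM, 10% FBS, phenol-red free) ran from lowest to highest compound concentration; after 72 h at 37 °C viability was read luminescently and curves fitted.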
HT1080NT lethal: kills 2HG-producing HT-1080-NT fibrosarcoma cells; HT-1080-NT fibrosarcoma viability, CellTiter-Glo ATP luminescence, 48 h; Potency, µM (titrated, usually from 46.1 µM), without a hit: at the top dose activity, negative = less viability, hits mostly cytotoxic; 1.6% of 360,000 active; AID 686970;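 note: NT is the 2HG producing partner of a matched IDH1 knockdown line; 0% = DMSO-treated cells and -100% = media-only wells without cells; nearly all actives have a fitted effect of over 55% in size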
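Viability by CellTiter-Glo luminescence after 48 h compound exposure at 37C of HT-1080-NT cells (750/well, RPMI, 5% FBS). % activity scaled between DMSO wells and medium-only wells, then curve-fitted and categorized by curve class.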
HT1080 IDH1KD tx: HT-1080 IDH1 knockdown cell toxicity (counter line); HT-1080 IDH1 knockdown viability, ATP luminescence, 48 h; Potency, µM (top dose mostly 46.1 µM), without a hit: top-dose activity, negative = toxicity, usual class: cytotoxic; 2% of 360,000 active; AID 686971;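 note: 0% = DMSO wells and -100% = cell-free medium wells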
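In this qHTS, HT-1080 cells depleted of IDH1 are exposed for 48 h at 37 °C to compound titrations. Toxicity is scored from CellTiter-Glo luminescence, with DMSO as full viability and medium alone as none.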
DT40 TDP1 no CPT: qHTS for Inhibitors of human tyrosyl-DNA phosphodiesterase 1 (TDP1): qHTS in cells in absence of CPT | DT40 Tdp1-/- hTDP1 cells, no CPT, ATP luminescence, 48 h | Potency, µM (highest dose often 46.2 µM), for the others: at the top dose activity change, negative = growth inhibition, most hits filed as inhibitors | 15% of 420,000 active | AID 686978, 2013; note: nearly all actives have a fitted effect of over 55% in size
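Compound effects on proliferation are scored in DT40 Tdp1-/-;hTDP1 cells in the absence of CPT. ATP levels (CellTiter-Glo luminescence) are recorded after a ≥48 hr, 37 °C incubation.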
DT40 TDP1 CPT: DT40-hTDP1 cell growth loss with CPT; chicken DT40 Tdp1-/-;hTDP1 cells + 20 nM CPT, ATP luminescence, 48 h; Potency, µM (doses to about 46.2 µM), for the others: top-dose activity change, negative = growth inhibition, usual class: inhibitors; 12% of 420,000 active; note: nearly all actives have a fitted effect of over 55% in size
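Chicken DT40 Tdp1-/- cells complemented with human TDP1, 400 cells/well, exposed to compounds plus 20 nM camptothecin for at least 48 h at 37 C; viability read as ATP content by CellTiter-Glo luminescence.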
KB-V1 cytotox: kills drug-selected multidrug resistant KB-V1 cells. Potency, µM (top dose mostly 46.1 µM), actives largely listed as cytotoxic. KB-V1 MDR cells viability, CellTiter-Glo, 72 h. AID 1347076. 3.4% of 400,000 active; note: nearly all actives have a fitted effect of over 60% in size
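qHTS viability screen in drug-selected KB-V1 MDR cells: 72 h compound treatment at 37 degrees C, ATP luminescence end point.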
Active calls of the source: *; i = inactive; ? = inconclusive; · = no result shown. Only some compounds are listed: those with a hit (about 19% of all), similar ones and a draw of the others. Calls come from the whole dose curve; as a rule, active = well fitted curve in the direction sought with a large enough effect; inconclusive = small, poorly fitted or top-dose-only effect, or another doubt; inactive = no such curve, though single readings can be large; an effect the other way counts as inactive or inconclusive. Unless noted, % is set by controls: 0 for no effect and ±100 for the full control effect; potency is the fitted concentration of half-maximal effect.

SMILES	KB-3-1 cytotox	HT1080NT lethal	HT1080 IDH1KD tx	DT40 TDP1 no CPT	DT40 TDP1 CPT	KB-V1 cytotox
COc1ccc(C(=O)c2sc(Nc3ccccc3)c(C(=O)Nc3ccc(OC)c(OC)c3)c2N)cc1	i	-10%	-28%	16µM*	26µM*	i
CCOC(=O)Cc1nnc(NC(=O)C(CC)Sc2nncn2C)s1 (stereo not drawn)	i	-8%	10%	-1%	7%	?
O=C1c2ccccc2NC(c2ccc(O)cc2)N1Cc1ccco1 (stereo not drawn)	i	11%	14%	?	-2%	i
COc1ccccc1-c1cnc(C(O)c2ccc(F)c(F)c2)[nH]1 (stereo not drawn)	i	-16%	7%	?	?	?
CC(=O)Nc1ccc(S(=O)(=O)N2CCN(C(=O)c3ncoc3-c3ccccc3)CC2)cc1	i	1%	-2%	12µM*	?	i
O=C1CCc2cc(S(=O)(=O)NC3CCCCC3)ccc2N1	i	2%	3%	-11%	7%	i
CCOC(=O)c1c(-c2cccs2)csc1NC(=O)COC(=O)c1c(C)noc1C	i	-20%	-7%	?	?	21µM*
NC(=O)CC(NC(=O)c1ccccc1)c1ccc(N2CCC(N3CCCC3)CC2)c([N+](=O)[O-])c1 (stereo not drawn)	i	9%	20%	0%	-18%	i
O=C(Cn1cc(S(=O)(=O)c2ccccc2)c(=O)c2cc3c(cc21)OCO3)Nc1ccccc1	i	·	·	-13%	-10%	i
Cc1ccc(CNC(=O)COC(=O)CCC(=O)c2cccs2)cc1	i	10%	13%	9%	1%	i
O=C(COc1ccccc1)NCC(=O)NC1CCCCC1	i	-1%	-2%	4%	2%	i
CCOc1ccc(-c2[nH]ncc2-c2ccc(OC)c(OC)c2)c(O)c1	?	6.3µM*	2.2µM*	3.7µM*	3.7µM*	3.7µM*
Cc1ccc(NC(=O)CN(C)C(=O)c2ccccc2Sc2ccccc2C#N)cc1	i	-2%	-10%	15µM*	?	i
CCOc1ccc(CCNC(=O)CSCc2ccc(C)cc2)cc1OCC	i	2%	-2%	?	?	i
COc1ccc(/C=C(\NC(=O)c2cccs2)C(=O)Nc2cccc3ccccc23)cc1OC	i	0%	-13%	18µM*	?	i
CCCC[n+]1ccn(C2=C([O-])c3ccccc3C(=O)/C2=N\S(=O)(=O)c2ccc(Cl)cc2)c1	?	?	?	9.2µM*	8.2µM*	i
CCC1CCCCN1C(=O)Cn1c(=O)oc2cc(S(=O)(=O)N3CCCCC3)ccc21 (stereo not drawn)	i	·	·	-26%	-26%	i
Cc1ccc(C(=O)C(C)OC(=O)c2cc3cc([N+](=O)[O-])ccc3oc2=O)cc1 (stereo not drawn)	i	-15%	11µM*	-2%	-2%	i
CCCCCCCNC(=O)C1(CC2CC(c3ccccc3)=NO2)CCN(C(=O)OC(C)(C)C)CC1 (stereo not drawn)	i	4%	13%	18µM*	?	i
CCC(=O)N1N=C(c2c(-c3ccccc3)c3cc(Cl)ccc3[nH]c2=O)CC1c1ccco1 (stereo not drawn)	i	?	?	23µM*	18µM*	i
CCOC(=O)c1ccccc1NC(=O)N(C)CCc1c(C)nn(CC)c1C	i	·	·	16µM*	21µM*	i
CCO[C@H](Cc1ccc(OCCc2ccc(OS(C)(=O)=O)cc2)cc1)C(=O)O	·	·	·	0%	-6%	·
COc1ccc(C(Nc2cc(C)ccn2)c2ccc3ccc(C)nc3c2O)cc1 (stereo not drawn)	i	-20%	-8%	?	?	i
CC(C)CCn1c(=O)c2ccccc2n2c(CCC(=O)NC3CCN(Cc4ccccc4)CC3)nnc12	i	5%	7%	?	?	i
Oc1cc(-c2ccncc2)cc2cccnc12	10µM*	·	·	·	·	?
COc1ccc(NC(=O)Nc2ccc3c(c2)C(=O)N([C@@H](C)CO)C[C@@H](C)[C@@H](CN(C)CC2CCCCC2)O3)cc1	i	-3%	-19%	23µM*	?	i
